These results are taken from PubChem BioAssay.

Experiment [1] relates to Plasmodium falciparum Sir2 (PF13_0152, Sir2A). The experiment can be described thus: Plasmodium falciparum Sir2A binding compounds – biochemical, small-molecule microarray, 635 nm fluorescence, primary screen (AID 1098).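 Note: score merges spot fluorescence intensity with its signal-to-noise ratio.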 Particulars: fluorescence 635 nm, higher = more signal.
Experiment [2] in a line: probe aDKK1 binding to arrayed compounds – biochemical, biotinylated probe, 635/667 nm fluorescence, primary screen (AID 1099).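 Note: score merges 667nm spot fluorescence with signal to noise across triplicate slides.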 The settings on record: small-molecule microarray, higher = more signal.
The nature of experiment [3]: probe aCHRDL2 binding to arrayed compounds – biochemical, biotinylated probe, 635/667 nm fluorescence, primary screen (AID 1100). The settings on record: small-molecule microarray, higher = more signal.
Experiment [4] is described as follows: change in splice reporter luminescence, either direction, cell-based, HEK293, spliceosome inhibition project, primary screen (AID 1101).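 Note: HEK293 cells carrying a splicing-competent luciferase reporter gene; test concentration not given here.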 Particulars: HEK293 splicing luciferase reporter, 24 h, higher = more signal, called active from +8 up or from −8 down.
Experiment [5] addresses Fibroblast growth factor 10 (Homo sapiens) (UniProt O15520). The experiment can be described thus: compounds binding fibroblast growth factor 10 – biochemical, small-molecule microarray, 635 nm fluorescence, primary screen (AID 1102). Particulars: FGF10 binding, fluorescence 635 nm, higher = more signal.
Experiment [6] concerns glycogen synthase kinase-3 (GSK3A per assay name; protocol says GSK3B). As to the kind of experiment: compounds binding glycogen synthase kinase-3 – biochemical, small-molecule microarray, 635 nm fluorescence, GSK3A, primary screen (AID 1103). Note: the record names both GSK3A and GSK3B. Particulars: fluorescence 635 nm, higher = more signal.
The target in experiment [7] is Epidermal growth factor receptor (Homo sapiens) (UniProt P00533). The experiment can be described thus: compounds binding epidermal growth factor receptor – biochemical, small-molecule microarray, 635 nm fluorescence, primary screen (AID 1104).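 Note: score merges 667 nm emission intensity with spot signal to noise over triplicate slides.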 Particulars: EGFR binding, higher = more signal.
Sequence of Epidermal growth factor receptor (Homo sapiens) (P00533 whole entry, looked up): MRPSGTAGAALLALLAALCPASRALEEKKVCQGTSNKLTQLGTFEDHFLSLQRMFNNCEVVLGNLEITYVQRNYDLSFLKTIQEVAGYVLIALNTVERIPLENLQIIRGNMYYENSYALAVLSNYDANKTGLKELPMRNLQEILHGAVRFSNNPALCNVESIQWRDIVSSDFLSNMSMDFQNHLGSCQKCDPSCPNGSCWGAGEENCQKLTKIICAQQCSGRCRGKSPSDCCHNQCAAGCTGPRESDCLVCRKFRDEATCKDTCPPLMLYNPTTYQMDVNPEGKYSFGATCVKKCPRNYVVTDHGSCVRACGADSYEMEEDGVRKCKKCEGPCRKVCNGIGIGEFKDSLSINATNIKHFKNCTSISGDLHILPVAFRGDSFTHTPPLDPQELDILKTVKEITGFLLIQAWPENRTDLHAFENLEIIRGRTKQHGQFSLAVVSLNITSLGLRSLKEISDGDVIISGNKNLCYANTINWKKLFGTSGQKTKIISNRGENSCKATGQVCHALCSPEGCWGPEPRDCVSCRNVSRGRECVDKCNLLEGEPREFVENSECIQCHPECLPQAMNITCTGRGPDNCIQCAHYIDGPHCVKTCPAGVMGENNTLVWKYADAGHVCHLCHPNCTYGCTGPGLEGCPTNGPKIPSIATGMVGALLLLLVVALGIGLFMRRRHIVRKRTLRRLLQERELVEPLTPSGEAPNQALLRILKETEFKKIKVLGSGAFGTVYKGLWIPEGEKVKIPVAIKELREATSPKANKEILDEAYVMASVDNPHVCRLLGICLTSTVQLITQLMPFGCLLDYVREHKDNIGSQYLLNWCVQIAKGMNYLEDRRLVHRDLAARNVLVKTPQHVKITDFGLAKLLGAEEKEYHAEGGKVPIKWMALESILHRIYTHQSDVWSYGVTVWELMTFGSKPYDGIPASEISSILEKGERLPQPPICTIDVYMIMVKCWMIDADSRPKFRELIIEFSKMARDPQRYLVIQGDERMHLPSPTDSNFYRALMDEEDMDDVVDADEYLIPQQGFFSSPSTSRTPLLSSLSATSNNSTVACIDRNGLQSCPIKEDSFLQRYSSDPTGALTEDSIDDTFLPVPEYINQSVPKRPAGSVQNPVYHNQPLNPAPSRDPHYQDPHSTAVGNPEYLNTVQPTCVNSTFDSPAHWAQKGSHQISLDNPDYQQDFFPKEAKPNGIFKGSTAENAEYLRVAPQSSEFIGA
Experiment [8] deals with Follistatin-related protein 3 (Homo sapiens) (UniProt O95633). The experiment can be described thus: compounds binding follistatin-related protein 3 – biochemical, small-molecule microarray, 635 nm fluorescence, primary screen (AID 1105).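 Note: score merges emission near 667 nm and signal to noise per printed spot across three slides.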 Particulars: FSTL3 binding, higher = more signal.
Sequence of Follistatin-related protein 3 (Homo sapiens) (O95633 whole entry, looked up): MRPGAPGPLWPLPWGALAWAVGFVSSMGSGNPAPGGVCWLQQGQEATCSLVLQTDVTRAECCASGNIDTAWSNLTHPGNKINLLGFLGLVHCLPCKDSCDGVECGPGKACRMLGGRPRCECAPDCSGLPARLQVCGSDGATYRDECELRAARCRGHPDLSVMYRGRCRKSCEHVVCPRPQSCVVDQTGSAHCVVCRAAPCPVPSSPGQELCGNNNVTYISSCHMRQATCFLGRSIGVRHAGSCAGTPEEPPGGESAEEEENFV
Experiment [9] addresses Dickkopf-related protein 1 (Homo sapiens) (UniProt O94907). As to the kind of experiment: small molecules binding DKK1 protein – biochemical, small-molecule microarray, 635 nm fluorescence scan, primary screen (AID 1106).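 Note: score merges emission near 667 nm with signal to noise over three replicate slides.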 Particulars: higher = more signal.
Experiment [10] deals with Inhibin beta A chain (activin A). The experiment can be described thus: small molecules binding activin A – biochemical, small-molecule microarray, 635 nm fluorescence scan, primary screen (AID 1107).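 Note: mouse activin A protein probed at 4.33 µg/mL on printed slides; score merges bound-protein fluorescence near 667 nm with spot signal-to-noise.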 The settings on record: INHBA, higher = more signal.
Experiment [11] deals with Human papillomavirus type 1a protein E7 (residues 44-93). The experiment can be described thus: small molecules binding HPV E7 44-93 – biochemical, small-molecule microarray, residues 44-93, 635 nm fluorescence, primary screen (AID 1108).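 Note: E7 fragment applied at 1 µg/mL in TBST for 1 h at 4 C; score combines spot fluorescence with its signal to noise ratio.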 The settings on record: fluorescence 635 nm, higher = more signal.
Experiment [12] can be described thus: hepatitis C replication reporter changes, two-sided – Huh7 cells, luciferase reporter, HCV replication inhibitor project, primary screen (AID 1109).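 Note: huh7 hepatoma cells harbouring a luciferase neomycin HCV replicon reporter; luciferase luminescence as measure of HCV replicon replication; test concentration not given here.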 Particulars: Huh7 HCV replicon luciferase reporter, 48 h; higher = more signal. On the technique in general: Reporter assays use an easily measured gene product as a stand-in for the process of interest.
Experiment [13] deals with Left-right determination factor 2 (Homo sapiens) (UniProt O00292). As to the kind of experiment: small molecules binding LEFTY2 protein – biochemical, small-molecule microarray, 635 nm fluorescence scan, primary screen (AID 1110). The settings on record: higher = more signal.
Sequence of Left-right determination factor 2 (Homo sapiens) (O00292 whole entry, looked up): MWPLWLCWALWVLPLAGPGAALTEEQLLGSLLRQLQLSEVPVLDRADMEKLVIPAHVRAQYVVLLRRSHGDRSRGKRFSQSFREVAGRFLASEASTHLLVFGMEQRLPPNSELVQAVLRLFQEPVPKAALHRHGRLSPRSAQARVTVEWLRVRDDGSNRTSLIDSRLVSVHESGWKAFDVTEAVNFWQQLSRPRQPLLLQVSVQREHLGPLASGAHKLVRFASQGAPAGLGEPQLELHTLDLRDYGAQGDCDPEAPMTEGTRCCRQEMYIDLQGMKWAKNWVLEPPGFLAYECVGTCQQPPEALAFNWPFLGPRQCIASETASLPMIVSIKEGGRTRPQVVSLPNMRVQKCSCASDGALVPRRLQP
In experiment [14] the target is Calmodulin-1 (Homo sapiens) (UniProt P0DP23). The experiment can be described thus: small molecules binding calmodulin-1 with EGTA – biochemical, small-molecule microarray, Cy5-labelled CALM1, profiling panel (AID 1111).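 Note: labelled calmodulin applied in Tris saline Tween buffer holding calcium plus EGTA and DTT.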 Particulars: Cy5-CALM1 binding fluorescence, higher = more signal.
The target is the same in experiment [15]. As to the kind of experiment: small molecules binding Ca-loaded calmodulin-1 – biochemical, small-molecule microarray, Cy5-labelled CALM1, plus calcium, artefact control for SMM control-protein annotation, profiling panel (AID 1112).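 Note: score merges spot fluorescence with signal to noise from triplicate slides.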 The settings on record: Cy5-CALM1 binding fluorescence, higher = more signal.
The nature of experiment [16]: probe aWnt5a binding to arrayed compounds – biochemical, biotinylated probe, 635/667 nm fluorescence, primary screen (AID 1113).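 Note: score merges 667 nm fluorescence intensity with signal-to-noise per printed feature.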 The settings on record: small-molecule microarray, higher = more signal.
Experiment [17] is described as follows: probe aShh binding to arrayed compounds – biochemical, biotinylated probe, 635/667 nm fluorescence, primary screen (AID 1114).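 Note: probe is biotin-labelled aShh protein from a stem cell growth factor screen; measures binding of labelled protein to compounds printed on the slide; score merges feature fluorescence at 667 nm with signal-to-noise.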 The settings on record: small-molecule microarray, higher = more signal.
Experiment [18] can be described thus: probe aNog binding to arrayed compounds – biochemical, biotinylated probe, 635/667 nm fluorescence, primary screen (AID 1115).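 Note: probe is biotinylated aNog protein used at 0.15 µg/mL for 1 h at 4 C; z-score combines 667 nm fluorescence of each spot with its signal to noise.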 Particulars: small-molecule microarray, higher = more signal.
In experiment [19] the target is Torsin-1A-interacting protein 1 (Homo sapiens) (UniProt Q5JTV8). The experiment can be described thus: compound microarray binding of lysate hLAP1 – cell lysate, small-molecule microarray, COS7 lysate, 635/667 nm fluorescence, primary screen (AID 1116). Particulars: 635 nm fluorescence, higher = more signal.
Sequence of Torsin-1A-interacting protein 1 (Homo sapiens) (Q5JTV8 whole entry, looked up): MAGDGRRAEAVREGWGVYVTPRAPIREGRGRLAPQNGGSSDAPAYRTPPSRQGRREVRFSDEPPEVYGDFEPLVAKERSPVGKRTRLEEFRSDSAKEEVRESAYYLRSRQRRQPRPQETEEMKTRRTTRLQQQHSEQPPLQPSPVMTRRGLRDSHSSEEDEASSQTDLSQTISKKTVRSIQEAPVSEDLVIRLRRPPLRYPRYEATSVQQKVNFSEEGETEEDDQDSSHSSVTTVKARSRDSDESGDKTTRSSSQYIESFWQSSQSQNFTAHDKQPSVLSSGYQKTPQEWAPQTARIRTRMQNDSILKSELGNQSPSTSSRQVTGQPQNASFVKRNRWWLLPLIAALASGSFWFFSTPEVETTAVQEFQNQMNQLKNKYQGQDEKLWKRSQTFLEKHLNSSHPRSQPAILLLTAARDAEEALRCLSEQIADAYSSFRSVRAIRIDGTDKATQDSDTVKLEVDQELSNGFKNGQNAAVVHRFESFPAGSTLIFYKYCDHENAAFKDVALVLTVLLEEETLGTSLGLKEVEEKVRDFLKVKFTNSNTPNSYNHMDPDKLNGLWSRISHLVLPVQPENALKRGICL
Experiment [20] concerns the target Alpha-bungarotoxin (Bungarus multicinctus) (UniProt P60615). The experiment can be described thus: compounds binding labelled alpha-BTX control protein – biochemical, small-molecule microarray, Alexa647 label, 635/667 nm fluorescence, artefact control for SMM control protein annotation, profiling panel (AID 1117). Particulars: alpha-BTX-A647 binding fluorescence, higher = more signal.

Calls of active or inactive are those of the source.

Sequence of Fibroblast growth factor 10 (Homo sapiens) (O15520 whole entry, looked up): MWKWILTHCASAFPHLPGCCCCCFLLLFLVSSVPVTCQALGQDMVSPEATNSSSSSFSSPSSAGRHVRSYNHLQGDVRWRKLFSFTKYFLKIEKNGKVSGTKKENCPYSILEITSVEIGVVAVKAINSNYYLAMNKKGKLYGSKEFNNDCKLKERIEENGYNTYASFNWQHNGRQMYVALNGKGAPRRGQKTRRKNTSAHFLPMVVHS
Sequence of Alpha-bungarotoxin (Bungarus multicinctus) (P60615 whole entry, looked up): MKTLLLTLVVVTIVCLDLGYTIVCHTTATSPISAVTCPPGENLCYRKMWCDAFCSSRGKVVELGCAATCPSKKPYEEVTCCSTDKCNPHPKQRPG
Sequence of Dickkopf-related protein 1 (Homo sapiens) (O94907 whole entry, looked up): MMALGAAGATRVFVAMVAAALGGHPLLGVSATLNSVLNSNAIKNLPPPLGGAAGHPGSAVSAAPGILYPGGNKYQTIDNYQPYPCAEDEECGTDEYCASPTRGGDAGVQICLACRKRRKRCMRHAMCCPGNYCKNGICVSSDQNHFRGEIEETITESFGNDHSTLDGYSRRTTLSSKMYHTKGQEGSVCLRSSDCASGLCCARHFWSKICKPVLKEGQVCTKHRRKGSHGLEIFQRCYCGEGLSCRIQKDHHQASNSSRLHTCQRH

Turning to `C=CCNC(=O)[C@@H]1[C@H]2C(=O)O[C@H](c3ccccc3)[C@H](c3ccccc3)N2[C@H](c2ccc(O)cc2)[C@@]12C(=O)N(C(=O)OCCOC)c1ccc(C#CCNC(N)=O)cc12`, the composite z-score came out at 0.88 in [1]; 0.148 in [2]; 0.658 in experiment [3]; 0.969 in experiment [5]; 1.06 in experiment [6]; 0.119 in experiment [7]. Further, the composite z-score came to 1.08 in [8]; 0.417 in experiment [9]; 1.02 in [10]; 1.32 in experiment [11]; 0.31 in experiment [13]; 1.83 in experiment [14]. For the same compound, the composite z-score came to 0.294 in experiment [15]; 0.0017 in [16]; 1.68 in experiment [17]; 0.681 in experiment [18]; 1.45 in experiment [19]; 0.83 in experiment [20]. Moreover, the z-score was -0.273 (inactive) in [4] and -0.578 in experiment [12].

On to `[N-]=[N+]=Nc1ccccc1[C@@H]1OC(c2ccc(OCCCO)cc2)=N[C@]1(CCS(=O)(=O)c1ccccc1)C(N)=O`, for which the composite z-score worked out at 1.37 in [1]; 0.708 in experiment [2]; 1.25 in experiment [3]; 1.09 in [5]; 1.23 in experiment [6]; 0.0129 in [7]. For the same compound, the composite z-score is 1.22 in [8]; -0.329 in experiment [9]; 0.992 in experiment [10]; 1.38 in experiment [11]; -0.109 in experiment [13]; 0.925 in [14]. Moreover, the composite z-score in experiment [15] was determined as 0.629; in experiment [16], 0.29; in experiment [17], 0.57; in experiment [18], 1.51; in experiment [19], 1.81; in [20] it was 0.992. For the same compound, the z-score is -0.752 (inactive) in experiment [4] and 0.272 in experiment [12].

Regarding `C=CCN1C(=O)[C@]2(O[C@H](CCn3cc([C@H](O)c4ccccc4)nn3)[C@@H]([Si](C)(C)c3ccc(OC)cc3)[C@@H]2C)c2cc(N3CCC3=O)ccc21`, the composite z-score was 1.48 in [1]; -0.29 in experiment [2]; 0.224 in experiment [3]; 0.864 in experiment [5]; 0.169 in [6]; 0.0043 in experiment [7]. The composite z-score in experiment [8] came to 0.306; in [9] it was 0.815; in experiment [10] it was 0.619; in [11], 1.34; in experiment [13], 0.152; in [14], 0.439. In addition, the composite z-score is -0.022 in [15]; -0.0685 in experiment [16]; 0.0253 in experiment [17]; 0.328 in experiment [18]; 0.549 in experiment [19]; 1.07 in [20]. For the same compound, the z-score in experiment [4] is -0.619 (inactive); in [12], -3.08.

Turning to `O=C1C[C@@](C(=O)NCCN2CCOCC2)(c2ccc([N+](=O)[O-])cc2)[C@@H](c2ccc(CO)cc2I)N1CC12CC3CC(CC(C3)C1)C2`, the composite z-score in experiment [1] is 1.29; in experiment [2], -0.174; in experiment [3], 0.283; in [5] it was 1.33; in [6], 1.3; in experiment [7] it was 0.545. Also, the composite z-score in experiment [8] is 1.03; in experiment [9] it was 0.324; in experiment [10], -0.0038; in [11] it was 1.45; in experiment [13] it was 0.462; in [14] it was 0.76. The composite z-score is -0.581 in experiment [15]; -0.034 in experiment [16]; -0.0146 in experiment [17]; -0.388 in experiment [18]; 1.17 in experiment [19]; 1.48 in experiment [20]. The values for the z-score in [4] and in experiment [12] were -3.38 (inactive) and -3.49, respectively.

In the case of `CC(C)N1C(=O)C[C@@](C(=O)NCC(F)(F)F)(c2ccc([N+](=O)[O-])cc2)[C@H]1c1ccc(CO)cc1`, the composite z-score in [1] is 1.42; in experiment [2], -0.186; in experiment [3], 0.52; in [5], -0.244; in experiment [6], 0.0211; in experiment [7] it was -0.399. Moreover, the composite z-score in experiment [8] is -0.241; in experiment [9], -0.272; in [10], 0.5; in experiment [11], 0.627; in experiment [13], -0.383; in experiment [14], -0.273. The composite z-score in [15] was -0.411; in experiment [16], -0.178; in experiment [17], -0.372; in experiment [18], -0.368; in experiment [19], -0.0079; in experiment [20], 0.259. In addition, the z-score in [4] was -0.259 (inactive); in [12], -0.672.
